A selection: hits, their analogues and other compounds. The true share with any hit is near 2.3%.
CHO-K1 Ca antag: nonselective inhibitor or artifact in parental CHO-K1 cells; AID 602250; ATP-induced calcium, Fluo-8 fluorescence; 360,000 compounds, 0.6% hits; inhibition, % at 3 µM;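 active = inhibition above a per-plate cutoff, the plate's mean sample inhibition plus 3 SD, cut at about 24% in these data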
CHRM1 agonist: activates human CHRM1 receptor. P11229. CHO-K1 hM1, Fluo-8 calcium fluorescence, agonist mode; 0% DMSO, 100% acetylcholine EC100. activation, % at 3 µM. 360,000 compounds, 0.33% hits. AID 588814;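 active = activation above the run's mean compound activation plus 3 SD, cut at about 16% in these data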;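 note: peak over basal fluorescence ratio within a 140 s kinetic read after compound addition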
Target sequence (P11229 whole entry, looked up): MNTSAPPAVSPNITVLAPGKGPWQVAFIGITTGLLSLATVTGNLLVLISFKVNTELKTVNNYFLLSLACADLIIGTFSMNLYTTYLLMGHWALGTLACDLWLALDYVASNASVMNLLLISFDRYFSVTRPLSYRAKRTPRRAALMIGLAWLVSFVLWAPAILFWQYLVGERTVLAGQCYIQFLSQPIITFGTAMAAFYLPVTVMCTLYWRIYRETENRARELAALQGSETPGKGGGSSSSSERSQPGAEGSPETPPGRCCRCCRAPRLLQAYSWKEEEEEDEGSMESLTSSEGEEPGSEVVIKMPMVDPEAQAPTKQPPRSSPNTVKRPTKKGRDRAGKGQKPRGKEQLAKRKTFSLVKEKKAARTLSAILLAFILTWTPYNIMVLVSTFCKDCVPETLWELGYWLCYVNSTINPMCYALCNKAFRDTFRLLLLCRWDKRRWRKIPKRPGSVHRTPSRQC
CHO-K1 Ca ag: M1 agonist counterscreen hit in parental CHO-K1 cells | 360,000 compounds, 0.48% hits | Fluo-8 calcium fluorescence; scaled to maximal ATP response, vehicle zero | activation, % at 3 µM; in the data active = activation above about 15%;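 note: untransfected CHO-K1 host cells lacking M1 receptor as counterscreen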
M1 antag: blocks human M1 muscarinic receptor; P11229; CHO-K1 hM1, Fluo-8 calcium fluorescence, ACh EC80 antagonist; inhibition, % at 3 µM; 360,000 compounds, 1.3% hits; AID 588852;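 active = percent inhibition above its own plate's cutoff, namely the mean of that plate's compound wells plus 3 SD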;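 note: peak over basal fluorescence ratio during 140 s after agonist addition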
CHRM1 PAM: positive allosteric modulators of human M1 muscarinic receptor. P11229. CHO-K1 hM1, Fluo-8 calcium fluorescence, ACh EC20; 0% = ACh EC20, 100% = maximal ACh. activation, % at 3 µM. 360,000 compounds, 0.088% hits; in the data active = activation above about 19%, passing the limit was not always enough
M1 PAM parental: counter-screen for M1 PAMs: effect in parental CHO-K1 cells; ATP EC20, Fluo-8 calcium fluorescence; 0% at ATP EC20, 100% at ATP max; activation, % at 3 µM; 360,000 compounds, 0.02% hits; AID 602247;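 active = activation above the run cutoff, the mean activation of all test compounds plus 3 SD, cut at about 40% in these data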;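 note: peak over basal fluorescence ratio in a 140 s read after ATP addition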
Hits are given with their value; . = inactive; ! = not confirmed by another sample.

SMILES	CHO-K1 Ca antag	CHRM1 agonist	CHO-K1 Ca ag	M1 antag	CHRM1 PAM	M1 PAM parental
CCOc1ccc(C(=O)Nc2ccc(C(=O)N3CCOCC3)cc2)c(OCC)c1	.	.	.	.	.	.
CC(=O)c1ccc(NS(=O)(=O)c2ccc(C(C)(C)C)cc2)cc1	.	.	.	.	.	.
O=S(=O)(NCCCc1ccccc1)c1ccccc1	.	.	.	.	.	.
CCOc1ccc(NC(=O)CSc2nnc(CNC(=O)c3ccco3)o2)cc1	.	.	.	.	.	.
C=CCN1C(=NC(=O)CCCC(=O)O)SC2CS(=O)(=O)CC21 (stereo not drawn)	28.2	.	.	.	.	.
Oc1ccc2ccccc2c1C=Nc1ccccc1Br	.	.	.	.	.	.
CC(C)OCCCn1c(SCC(=O)N2CCCC2=O)nc2ccccc2c1=O	.	.	15	.	.	.
O=C(NCCCN1CCOCC1)c1ccc(Sc2ccccc2Cl)c([N+](=O)[O-])c1	.	.	.	31	.	.
O=C(N1CCOCC1)C1(c2ccc(Cl)cc2)CCCC1	.	.	.	.	.	.
O=C(C1COc2ccccc2O1)N1CCN(c2ccccc2Cl)CC1 (stereo not drawn)	.	.	.	.	.	.
COc1ccc(-c2cc(C(=O)Nc3cc(OC)cc(C(=O)Nc4cccc(C(F)(F)F)c4)c3)[nH]n2)cc1	.	.	.	41.0!	.	.
Cc1nn(-c2ccccc2)c(C)c1NC(=O)COc1cc(F)ccc1[N+](=O)[O-]	.	.	18	.	.	.
COc1ccc(CNC(=O)C2CCCN2CCc2ccccc2)cc1OC (stereo not drawn)	.	.	17.1	.	.	.
COc1ccc(NC(=O)C2Cc3c(-c4ccc5c(c4)OCO5)ccnc3O2)cc1OC (stereo not drawn)	.	.	.	32.6	.	.
O=C(CSc1nnc(NC(=O)c2c(F)cccc2F)s1)NC1CCCC1	.	.	.	.	.	.
O=C(Nc1ccccc1)Nc1ccc(F)c([N+](=O)[O-])c1	.	.	15.4	.	.	.
O=C(CNC(=O)c1cccc(F)c1)N/N=C/c1cccs1	.	.	.	.	.	.
C=C1CC[C@@H]2[C@](C)(CCC[C@@]2(C)/C=C/[C@@H](O)C(C)(C)O)[C@H]1CC(=O)NCCS(=O)(=O)O	.	.	.	.	.	.
CC1C(=O)N(Cc2cn(Cc3ccco3)nn2)CCS(=O)(=O)N1Cc1ccc(-c2ccccc2)cc1 (stereo not drawn)	.	.	.	.	.	.
CC(C)N1C(=O)S/C(=C/c2ccc(Sc3nc4ccccc4[nH]3)o2)C1=O	.	.	.	.	.	.
Cc1c(Cc2ccccc2)c(=O)oc2cc(O)cc(O)c12	.	.	.	.	.	.
COc1ccc(C(=O)C2CCCN(C(=O)CCc3ccccn3)C2)c(C)c1 (stereo not drawn)	.	.	.	.	.	.
CC(=O)N[C@@H](Cc1c[nH]c2ccccc12)C(=O)NCCc1ccc(S(N)(=O)=O)cc1	.	.	.	.	.	.
CCOC(=O)C1CCCN(C(=O)CCn2nc(-c3ccccc3)ccc2=O)C1 (stereo not drawn)	24	.	.	.	.	.
CN1CCN(C(=O)N2c3ccccc3C=Cc3ccccc32)CC1	.	.	.	94	.	.
SMILES	CHO-K1 Ca antag	CHRM1 agonist	CHO-K1 Ca ag	M1 antag	CHRM1 PAM	M1 PAM parental
CCN(Cc1ccccc1)C(=O)CN1C(=O)COc2ccc(S(=O)(=O)N3CCCCCC3)cc21	.	.	.	.	.	.
COC(=O)c1cc(NS(=O)(=O)c2ccc(N3CCOCC3)c(N)c2)cc(C(=O)OC)c1	.	.	.	.	.	.
N#CC(c1ccc(Cl)cc1)c1ccc2c(C(F)(F)F)cc(C(F)(F)F)nc2n1 (stereo not drawn)	23.7	.	.	.	.	.
CCOC(=O)/C=C1\SCC(=O)N1CC(=O)NCCc1ccc(F)cc1	.	.	17	.	.	.
CC(=O)OCCCCCCCCCCC[N+]1(C)CCCCC1	.	.	.	65	.	.
CCOC(=O)c1sc(-c2ccccn2)nc1C	.	.	16	.	.	.
Cc1ccccc1S(=O)(=O)Cc1ccc(C(=O)N2CCN(c3cccc(C)c3C)CC2)o1	26.2	.	.	.	.	.
COc1ccc2nc(C)cc(SCC(NC(C)=O)C(=O)OC(C)C)c2c1 (stereo not drawn)	26	.	.	.	.	.

Assay outcomes (PubChem BioAssay)
